Measurements: PubChem BioAssay (EPA / NIEHS)
Records with an inconclusive call do not appear. Calls of active or inactive are those of the source. The calls were made as follows, unless noted: active = hit-call score of the fitted dose curve at least 0.9, where 1 is the maximum; inconclusive = response in the unintended direction; inactive = score below 0.9.

target: Estrogen receptor (Homo sapiens) (UniProt P03372); assay: CCTE_Deisenroth_AIME_384WELL_LUC_Active: CCTE's 384-well Estrogen Receptor Transactivation Assay with AIME metabolic competence (ERTA luciferase; metabolism positive), Deisenroth Lab (AID 2284030)
Summary of the method: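 AIME metabolism-positive mode: chemicals 0.002 - 200 uM, 2 h with alginate-bound PB/BNF-induced rat S9 → medium to VM7Luc4E2 ERTA, 24 h → luciferase. Positive fit vs 17beta-estradiol; n=4 typical.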

Chain of Estrogen receptor (Homo sapiens) (P03372 whole entry, looked up): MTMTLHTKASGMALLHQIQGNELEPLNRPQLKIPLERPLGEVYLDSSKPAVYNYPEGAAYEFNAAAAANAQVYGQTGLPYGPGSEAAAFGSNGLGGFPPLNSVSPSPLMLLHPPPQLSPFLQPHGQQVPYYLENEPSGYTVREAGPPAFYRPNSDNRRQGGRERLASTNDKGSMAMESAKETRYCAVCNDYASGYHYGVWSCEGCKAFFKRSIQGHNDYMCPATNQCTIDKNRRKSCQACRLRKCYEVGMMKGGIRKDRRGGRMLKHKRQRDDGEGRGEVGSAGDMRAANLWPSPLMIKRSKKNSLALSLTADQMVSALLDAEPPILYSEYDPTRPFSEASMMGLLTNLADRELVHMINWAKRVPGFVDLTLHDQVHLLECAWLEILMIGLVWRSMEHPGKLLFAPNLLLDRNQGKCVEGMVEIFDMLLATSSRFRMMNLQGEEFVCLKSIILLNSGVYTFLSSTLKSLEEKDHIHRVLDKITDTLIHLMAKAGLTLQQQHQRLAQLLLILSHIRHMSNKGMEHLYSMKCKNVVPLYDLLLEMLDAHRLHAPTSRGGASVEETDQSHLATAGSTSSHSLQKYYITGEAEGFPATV

Structure (SMILES) | outcome
CCCCCCCCCCCCCCCCO | inactive
O=C1CCCCC1 | inactive
COC(=O)CCC(=O)OC | inactive
CCCCCCCC(=O)OC | inactive
CC(C)c1cccc(C(C)C)c1 | inactive
CN(C)CCCN(C)CCCN(C)C | inactive
O=C(O)c1[nH]n(-c2ccc(S(=O)(=O)O)cc2)c(=O)c1N=Nc1ccc(S(=O)(=O)O)cc1 | inactive
NC1CCCCC1 | inactive
O=C(O)CC(O)(CC(=O)O)C(=O)O | inactive
CC1(C)C(=O)NC(=O)N1CO | inactive
CCCCCCC(CCCCCCCCCCC(=O)OCC(COC(C)=O)OC(C)=O)OC(C)=O (stereo not drawn) | inactive
O=[Si]=O | inactive
CC(C)OC(=O)C(C)(C)Oc1ccc(C(=O)c2ccc(Cl)cc2)cc1 | inactive

system: not listed separately; assay: CCTE_Shafer_MEA_dev_firing_rate_mean: CCTE's Neural Network Formation Assay for Mean Firing Rate, Shafer Lab (AID 2284031; active = hit-call score of the fitted dose curve at least 0.9, where 1 is the maximum; inactive = score below 0.9;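 as to AC50: curve fitted for loss of firing so AC50 reflects decreased mean firing rate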)
Summary of the method: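 Primary rat cortical neurons on 48-well MEA plates, exposed from plating day 0 with dosing renewed on DIV 5 and 9. Mean well firing rate over active electrodes, recorded days 5, 7, 9, 12, summarised as trapezoidal AUC.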

Structure (SMILES) | AC50 | outcome
CN(C)CCCN1c2ccccc2Sc2ccc(Cl)cc21 | 3.43 µM (active) | –
OCC(O)CO | – | inactive
O=C1NC(=O)C(c2ccccc2)(c2ccccc2)N1 | – | inactive
CC(=O)CC(c1ccccc1)c1c(O)c2ccccc2oc1=O (stereo not drawn) | – | inactive

system: not listed separately; assay: CCTE_Shafer_MEA_dev_per_burst_spike_percent: CCTE's Neural Network Formation Assay for Percent of Spikes in a Burst, Shafer Lab (AID 2284032; active = hit-call score of the fitted dose curve at least 0.9, where 1 is the maximum; inactive = score below 0.9;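 as to AC50: fitted as a decrease in burst spike percentage below DMSO baseline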)
Summary of the method: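 Rat primary cortical neurons on 16-electrode MEA wells, dosed from plating day 0 for 12 days with renewal on DIV 5 and 9; spikes-in-bursts percentage averaged over bursting electrodes, collapsed as AUC across days 5, 7, 9, 12; loss direction versus DMSO.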

Structure (SMILES) | AC50 | outcome
CN(C)CCCN1c2ccccc2Sc2ccc(Cl)cc21 | 6.1 µM (active) | –
OCC(O)CO | – | inactive
O=C1NC(=O)C(c2ccccc2)(c2ccccc2)N1 | – | inactive
CC(=O)CC(c1ccccc1)c1c(O)c2ccccc2oc1=O (stereo not drawn) | – | inactive

system: not listed separately; assay: CCTE_Deisenroth_AIME_384WELL_CTox_Active: Cytotoxicity Assessment (CTOX) in CCTE's 384-well Estrogen Receptor Transactivation Assay with AIME metabolic competence (metabolism positive), Deisenroth Lab (AID 2284037);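 also: chemicals first conditioned 2 h by alginate-bound induced rat liver S9 before cells; activity means signal loss indicating cell death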
Summary of the method: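 VM7Luc4E2 breast cells received medium pre-incubated 2 h with chemical over alginate microspheres holding induced male Sprague Dawley rat liver S9; viability read 24 h later by protease-substrate fluorescence. Loss of signal, bidirectional fit, 0.002–200 uM.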

Structure (SMILES) | outcome | AC50
CCCCCCCCCCCCCCCCO | inactive | –
C/C=C/C=C/C(=O)O | inactive | –
CC(C)(O)c1ccc(CNC(=O)c2cccnc2Oc2ccc(F)cc2)cc1 | inactive | –
O=C1CCCCC1 | inactive | –
CCCCCCCC(=O)OC | inactive | –
CC(C)c1cccc(C(C)C)c1 | inactive | –
CN(C)CCCN(C)CCCN(C)C | inactive | –
COC(=O)CCCC(=O)OC | inactive | –
O=C(O)c1[nH]n(-c2ccc(S(=O)(=O)O)cc2)c(=O)c1N=Nc1ccc(S(=O)(=O)O)cc1 | – | 100 µM (active)
CC(=O)OCC(COC(C)=O)OC(C)=O | inactive | –
Oc1ccccc1O | – | 100 µM (active)
O=C(O)CC(O)(CC(=O)O)C(=O)O | inactive | –
CCCCC(CC)CO (stereo not drawn) | inactive | –
NC=O | inactive | –
CC(=O)O | inactive | –
CC1(C)C(=O)NC(=O)N1CO | inactive | –
CCOCCOCCO | inactive | –
O=[Si]=O | inactive | –
CC(=O)CC(c1ccccc1)c1c(O)c2ccccc2oc1=O (stereo not drawn) | inactive | –
CC(C)OC(=O)C(C)(C)Oc1ccc(C(=O)c2ccc(Cl)cc2)cc1 | inactive | –

target: Estrogen receptor (Homo sapiens) (UniProt P03372); assay: CCTE_Deisenroth_AIME_384WELL_LUC_Inactive: CCTE's 384-well Estrogen Receptor Transactivation Assay without AIME metabolic competence (ERTA luciferase; metabolism negative), Deisenroth Lab (AID 2284038);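 also: hits raise estrogen receptor luciferase signal so potencies reflect agonists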
Summary of the method: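 Metabolism-negative mode: chemicals (10-point, 0.002–200 uM) held 2 h with alginate-water microspheres, then conditioned medium applied to VM7Luc4E2 cells for 24 h. Luciferase induction referenced to 17beta-estradiol.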

Structure (SMILES) | outcome
CCCCCCCCCCCCCCCCO | inactive
O=C1CCCCC1 | inactive
COC(=O)CCC(=O)OC | inactive
CCCCCCCC(=O)OC | inactive
CC(C)c1cccc(C(C)C)c1 | inactive
CN(C)CCCN(C)CCCN(C)C | inactive
O=C(O)c1[nH]n(-c2ccc(S(=O)(=O)O)cc2)c(=O)c1N=Nc1ccc(S(=O)(=O)O)cc1 | inactive
NC1CCCCC1 | inactive
O=C(O)CC(O)(CC(=O)O)C(=O)O | inactive
CC1(C)C(=O)NC(=O)N1CO | inactive
CCCCCCC(CCCCCCCCCCC(=O)OCC(COC(C)=O)OC(C)=O)OC(C)=O (stereo not drawn) | inactive
O=[Si]=O | inactive
CC(C)OC(=O)C(C)(C)Oc1ccc(C(=O)c2ccc(Cl)cc2)cc1 | inactive

system: not listed separately; assay: CCTE_Shafer_MEA_dev_active_electrodes_number: CCTE's Neural Network Formation Assay for Number of Active Electrodes, Shafer Lab (AID 2284040);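 as to AC50: potency for loss of active electrodes versus DMSO so lower counts are hits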
Summary of the method: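 Primary rat cortical neurons on 16-electrode MEA wells, exposed from day 0 through day 12 with compound renewed at DIV 5 and 9 feeds. Active electrodes (mean firing ≥5 spikes/min) counted at DIV 5, 7, 9, 12; trapezoidal AUC across days, loss-of-signal versus DMSO.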

Structure (SMILES) | AC50 | outcome
CN(C)CCCN1c2ccccc2Sc2ccc(Cl)cc21 | 5.17 µM (active) | –
OCC(O)CO | – | inactive
O=C1NC(=O)C(c2ccccc2)(c2ccccc2)N1 | – | inactive
CC(=O)CC(c1ccccc1)c1c(O)c2ccccc2oc1=O (stereo not drawn) | 2.98 µM (active) | –

target: Estrogen receptor (Homo sapiens) (UniProt P03372); assay: CCTE_Deisenroth_AIME_384WELL_LUC_Shift: CCTE's 384-well Estrogen Receptor Transactivation Assay with AIME metabolic competence data shift (ERTA luciferase; difference in metabolism positive and negative), Deisenroth Lab (AID 2284041; active = hit-call score of the fitted dose curve at least 0.9, where 1 is the maximum; inactive = score below 0.9;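 also: shift is response with S9 minus without S9 so positive means metabolism raised ER signal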)
Summary of the method: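 Here, parent compounds undergo 2 h phase I metabolism by PB/BNF-induced rat S9 before 24 h transactivation in VM7Luc4E2 cells; the curve models S9-positive minus S9-negative response over a 10-point series.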

Structure (SMILES) | outcome
CCCCCCCCCCCCCCCCO | inactive
O=C1CCCCC1 | inactive
COC(=O)CCC(=O)OC | inactive
CCCCCCCC(=O)OC | inactive
CC(C)c1cccc(C(C)C)c1 | inactive
CN(C)CCCN(C)CCCN(C)C | inactive
O=C(O)c1[nH]n(-c2ccc(S(=O)(=O)O)cc2)c(=O)c1N=Nc1ccc(S(=O)(=O)O)cc1 | inactive
NC1CCCCC1 | inactive
O=C(O)CC(O)(CC(=O)O)C(=O)O | inactive
CC1(C)C(=O)NC(=O)N1CO | inactive
CCCCCCC(CCCCCCCCCCC(=O)OCC(COC(C)=O)OC(C)=O)OC(C)=O (stereo not drawn) | inactive
O=[Si]=O | inactive
CC(C)OC(=O)C(C)(C)Oc1ccc(C(=O)c2ccc(Cl)cc2)cc1 | inactive

system: not listed separately; assay: CCTE_Shafer_MEA_dev_burst_rate: CCTE's Neural Network Formation Assay for Burst Rate, Shafer Lab (AID 2284042; active = hit-call score of the fitted dose curve at least 0.9, where 1 is the maximum; inactive = score below 0.9;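 as to AC50: potency for loss of burst rate below DMSO control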)
Summary of the method: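 Rat primary cortical cultures on PEI/laminin MEA; compound from plating, re-dosed at DIV 5, 9 media change. Single-electrode bursts/recording length, well mean of active electrodes; AUC over DIV 5–12 recordings; loss-of-signal vs DMSO.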

Structure (SMILES) | AC50 | outcome
CN(C)CCCN1c2ccccc2Sc2ccc(Cl)cc21 | 5.08 µM (active) | –
OCC(O)CO | – | inactive
O=C1NC(=O)C(c2ccccc2)(c2ccccc2)N1 | – | inactive
CC(=O)CC(c1ccccc1)c1c(O)c2ccccc2oc1=O (stereo not drawn) | – | inactive

system: not listed separately; assay: CCTE_Shafer_MEA_dev_bursting_electrodes_number: CCTE's Neural Network Formation Assay for Number of Bursting Electrodes, Shafer Lab (AID 2284043);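 as to AC50: potency is for loss of bursting electrodes relative to DMSO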
Summary of the method: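 Primary rat cortical neurons were cultured on PEI-coated 48-well MEA plates (16 electrodes/well) and exposed from plating through day 12, with compound renewed at feeds on DIV 5 and 9. Electrodes bursting ≥1 per 2 min were counted on DIV 5, 7, 9, 12; trapezoidal AUC taken.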

Structure (SMILES) | AC50 | outcome
CN(C)CCCN1c2ccccc2Sc2ccc(Cl)cc21 | 4.33 µM (active) | –
OCC(O)CO | – | inactive
O=C1NC(=O)C(c2ccccc2)(c2ccccc2)N1 | – | inactive
CC(=O)CC(c1ccccc1)c1c(O)c2ccccc2oc1=O (stereo not drawn) | 2.98 µM (active) | –

system: not listed separately; assay: CCTE_Shafer_MEA_dev_per_burst_interspike_interval: CCTE's Neural Network Formation Assay for Burst Interspike Interval, Shafer Lab (AID 2284044; active = hit-call score of the fitted dose curve at least 0.9, where 1 is the maximum; inactive = score below 0.9;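 also: mean spike spacing inside bursts as AUC over recordings on days 5 7 9 12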;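 as to AC50: potency for a decrease of within-burst interspike interval below DMSO level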)
Summary of the method: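 Neurons from rat cortex plated onto PEI-coated MEA wells with laminin […] at 1.5 x 10^5 cells/well, then treated from day 0. Media and compound fully replaced on DIV 5 and 9. Extracellular spontaneous firing recorded four times; interspike interval per burst summarised as AUC.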

Structure (SMILES) | AC50 | outcome
CN(C)CCCN1c2ccccc2Sc2ccc(Cl)cc21 | 8.95 µM (active) | –
OCC(O)CO | – | inactive
O=C1NC(=O)C(c2ccccc2)(c2ccccc2)N1 | – | inactive
CC(=O)CC(c1ccccc1)c1c(O)c2ccccc2oc1=O (stereo not drawn) | – | inactive
